The values below come from PubChem BioAssay (EPA / NIEHS).

Results filed as inconclusive are left out. Active and inactive are the calls of the source. How the source made its calls, unless noted: active means hit-call score of the fitted dose curve at least 0.9, where 1 is the maximum; inconclusive means response in the unintended direction; inactive means score below 0.9.

Test [1] is described as follows: CCTE_Shafer_MEA_acute_AB: CCTE's Alamar Blue Assay for Cytotoxicity in the Neural Acute Assay, Shafer Lab (AID 2284069).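 Further: active compounds lower the viability signal compared with DMSO wells.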 Put shortly: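 Resazurin reduction (CellTiter Blue, 1:6 in fresh medium) read at ex 544/em 590 nm marks viability loss relative to DMSO. Cells: primary rat cortical neuron networks on microelectrode arrays, treated after baseline recording at 13 or 15 days in vitro.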
For orientation: Alamar Blue is a resazurin reagent that responds to reducing activity.

For the next test, the system named is DIO3 (gene 1735). The experiment in a line: CCTE_GLTED_hDIO3: CCTE's human Deiodinase 3 (DIO3) Inhibition Assay, Great Lakes Toxicology and Ecology Division (GLTED) Lab (AID 2284055).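 Further: potency is for inhibition seen as loss of released iodide signal.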 Put shortly:
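Cell-free assay with human DIO3 enzyme produced by adenovirus expression; enzyme incubated with test chemical for 3 hours. Liberated iodide then measured by Sandell-Kolthoff absorbance; loss of signal versus DMSO baseline indicates inhibition, run in triplicate.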

Test [2] is described as follows: CCTE_Shafer_MEA_acute_LDH: CCTE's Lactate Dehydrogenase Assay for Cytotoxicity in the Neural Acute Assay, Shafer Lab (AID 2284086).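 Further: active means LDH release rises above DMSO vehicle level.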 The procedure, abridged:
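Primary rat cortical neurons on 48-well MEA plates, treated on day 13 or 15 post-plating. After the 40-min recording with compound, medium LDH release was read by absorbance at 490 nm. Gain of signal was fitted against DMSO negative control.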

A short description of test [3]: UKN5_HCS_SBAD2_cell_viability: Viability Assessment in the University of Konstanz (UKN) Leist Lab Neurite Outgrowth Assay in human iPSC-derived immature Dorsal Root Ganglia Neurons (UKN5) (AID 2284056; active means hit-call score of the fitted dose curve at least 0.9, where 1 is the maximum; inactive means score below 0.9). The procedure, abridged:
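iPSC-derived immature peripheral neurons (SBAD2) seeded on Matrigel with CHIR99021, SU5402 and DAPT, dosed 1 h later for 24 h. Viability from Hoechst H-33342 and calcein-AM live staining, high-content imaging; bidirectional fit versus DMSO.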

Test [4] is described as follows: CCTE_Shafer_MEA_dev_LDH: CCTE's Lactate Dehydrogenase Assay for Cytotoxicity in the Neural Network Formation Assay, Shafer Lab (AID 2284068).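 Further: exposure for twelve days from plating with re-dosing on DIV 5 and 9.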 The procedure, abridged:
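Primary rat cortical neurons were cultured on PEI-coated MEA plates and exposed from plating through day 12, with compound renewed at medium changes on DIV 5 and 9. LDH activity was read spectrophotometrically; loss of signal versus DMSO indicates reduced viability.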

Test [5] in a line: UKN5_HCS_SBAD2_neurite_outgrowth: University of Konstanz (UKN) Leist Lab Neurite Outgrowth Assay in human iPSC-derived immature Dorsal Root Ganglia Neurons (UKN5) (AID 2284070; active means hit-call score of the fitted dose curve at least 0.9, where 1 is the maximum; inactive means score below 0.9). The settings on record: actives raise or lower the signal. Put shortly:
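Human iPSC-derived immature DRG neurons (SBAD2) on Matrigel with CHIR99021 (1.5 uM), SU5402 (5 uM), DAPT (5 uM); compounds added 1 h post-seeding for 24 h. Calcein-AM neurite area imaged; bidirectional fit vs DMSO.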

A short description of test [6]: CCTE_Shafer_MEA_dev_AB: CCTE's Alamar Blue Assay for Cytotoxicity in the Neural Network Formation Assay, Shafer Lab (AID 2284083).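 Further: resazurin reduction fluorescence as viability of cultured neurons; twelve days of exposure from plating with re-dosing on DIV 5 and 9.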 The procedure, abridged:
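Resazurin fluorescence, relative to DMSO, gauges viability after twelve days of exposure that began at plating of rat cortical neurons (1.5 x 10^5 cells/well, 48-well MEA); treatment renewed with full medium exchange on DIV 5 and 9.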

Test [7] can be described thus: CCTE_Shafer_MEA_dev_mutual_information_norm: CCTE's Neural Network Formation Assay for Mutual Information Normalization, Shafer Lab (AID 2284091; active means hit-call score of the fitted dose curve at least 0.9, where 1 is the maximum; inactive means score below 0.9;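 on AC50: mutual information between electrodes summarised as area under curve across four recording days; potency is for a decrease in mutual information relative to DMSO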). The procedure, abridged:
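Rat cortical cultures, 48-well MEA, continuous exposure DIV 0–12 with full media/compound change DIV 5 and 9. Readout: inter-electrode mutual information, AxIS adaptive spike detection; AUC across DIV 5/7/9/12 recordings; DMSO baseline, negative fitting direction.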

Test [8] can be described thus: CCTE_Shafer_MEA_dev_correlation_coefficient_mean: CCTE's Neural Network Formation Assay for Mean Correlation Coefficient, Shafer Lab (AID 2284093; active means hit-call score of the fitted dose curve at least 0.9, where 1 is the maximum; inactive means score below 0.9;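 on AC50: well mean pairwise spike train correlation integrated as AUC over recording days 5 to 12; potency fitted for loss of correlation relative to DMSO vehicle wells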). The procedure, abridged: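 Primary rat cortical neurons on PEI-coated 48-well MEA plates (16 electrodes/well) were exposed from plating day 0 through DIV12, with compound renewed at DIV5 and 9. Pairwise spike correlations were averaged per well; trapezoidal AUC across DIV5, 7, 9, 12.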

The nature of test [9]: UKN2_HCS_IMR90_neural_migration: University of Konstanz (UKN) Leist Lab Neural Crest Cell Migration Assay in human induced IMR90 Pluripotent Stem Cells (UKN2) (AID 2284204; active means hit-call score of the fitted dose curve at least 0.9, where 1 is the maximum; inactive means score below 0.9). The settings on record: actives raise or lower the signal. Put shortly: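 iPSC-derived IMR90 neural crest cells on PLO/laminin/fibronectin were seeded around silicone stoppers; after stopper removal, migration in N2-S medium with EGF and FGF ran 24 h before 24 h chemical exposure. Calcein-AM/Hoechst high-content imaging; bidirectional fit versus DMSO.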

A short description of test [10]: UKN4_HCS_LUHMES_neurite_outgrowth: University of Konstanz (UKN) Leist Lab Neurite Outgrowth Assay in human LUHMES cells (UKN4) (AID 2284206; active means hit-call score of the fitted dose curve at least 0.9, where 1 is the maximum; inactive means score below 0.9). The settings on record: actives raise or lower the signal. The procedure, abridged: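 LUHMES neuronal precursors differentiated 2 days, replated without cAMP/GDNF, then exposed to chemicals for 24 h. Neurite area imaged by high-content microscopy after calcein-AM staining; Hoechst H-33342 marks viability. Bidirectional fit versus DMSO.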

The nature of test [11]: IUF_NPC1b_proliferation_BrdU_72hr: Leibniz Research Institute for Environmental Medicine (IUF) 72-hour Neural Progenitor Cell Bromodeoxyuridine (BrdU) Proliferation Assay (NPC1b) (AID 2284207; active means hit-call score of the fitted dose curve at least 0.9, where 1 is the maximum; inactive means score below 0.9). Put shortly:
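hNPC spheres (primary, GW 16-19 fetal cortex), single sphere/well, EGF+FGF medium; 72 h compound, no renewal; BrdU pulse last 16 h; luminescent ELISA; activity vs DMSO baseline; growth-factor withdrawal as positive control.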

A short description of test [12]: IUF_NPC1a_proliferation_area_72hr: Leibniz Research Institute for Environmental Medicine (IUF) 72-hour Neural Progenitor Cell Proliferation Area Assay (NPC1a) (AID 2284208; active means hit-call score of the fitted dose curve at least 0.9, where 1 is the maximum; inactive means score below 0.9). Put shortly: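 Measured in 3D suspension: each well held one primary hNPC sphere grown with EGF and FGF at pH 7.2-7.6. Compound stayed on for 72 h, then area was imaged; spheres lacking growth factors defined reduced proliferation.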

A short description of test [13]: IUF_NPC1_viability_72hr: Viability Assessment at 72 hours in the Leibniz Research Institute for Environmental Medicine (IUF) Neural Progenitor Cell Proliferation Assay (NPC1) (AID 2284209; active means hit-call score of the fitted dose curve at least 0.9, where 1 is the maximum; inactive means score below 0.9). The procedure, abridged: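 Human fetal-cortex neural progenitor spheres (0.25–0.35 mm, one per well) grown in EGF/FGF proliferation medium at 37C, pH 7.2-7.6, exposed 72 h without renewal; viability read as alamar blue resazurin-to-resorufin fluorescence relative to DMSO.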

Test [14] is described as follows: CCTE_Mundy_HCI_Cortical_Synap_Neur_Matur_NeuriteSpotCountPerNeuriteLength: CCTE's Synaptogenesis and Neurite Maturation Assay in rat cortical cells for Neurite Spot Count per Neurite Length, Mundy Lab (AID 2284210; active means hit-call score of the fitted dose curve at least 0.9, where 1 is the maximum; inactive means score below 0.9). Put shortly: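 Rat primary cortical cultures, glia arrested with AraC at DIV 5, were dosed with media change at DIV 7 and fixed at DIV 12. Synaptophysin puncta per MAP2-labelled neurite length were quantified by high-content imaging versus DMSO.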

Test [15] is described as follows: CCTE_Mundy_HCI_Cortical_NOG_NeuriteLength: CCTE's Neurite Outgrowth Assay in rat cortical cells for Neurite Length, Mundy Lab (AID 2284213; active means hit-call score of the fitted dose curve at least 0.9, where 1 is the maximum; inactive means score below 0.9;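 further: neurites imaged about 48 to 50 h after chemical exposure began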). Put shortly:
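Neurite length was read by high-content imaging of βIII-tubulin-labelled neurites in rat primary cortical cultures. Activity was fitted relative to DMSO.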

Test [16] in a line: CCTE_Mundy_HCI_Cortical_Synap_Neur_Matur_NeuriteSpotCountPerNeuron: CCTE's Synaptogenesis and Neurite Maturation Assay in rat cortical cells for Neurite Spot Count per Neuron Count, Mundy Lab (AID 2284215; active means hit-call score of the fitted dose curve at least 0.9, where 1 is the maximum; inactive means score below 0.9). Put shortly:
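Developing rat cortical neurons, with glia suppressed by AraC, are exposed to chemicals from DIV 7 to DIV 12. Automated fluorescence imaging of MAP2-labelled neurites and synaptophysin puncta yields a count per neuron, normalised against DMSO wells.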

A word on the AC50: it is the concentration at which the activity in the assay is half-maximal.

`CC(C)(C)c1cc(C(C)(C)C)c(O)c(C(C)(C)C)c1`: the result in [1] was inactive.

As to `CCC(=C(c1ccc(O)cc1)c1ccc(OCCN(C)C)cc1)c1ccccc1`, the AC50 in the test with DIO3 (gene 1735) was 58.4 µM (active). The compound was called inactive in [1] and in test [2].

As to `CC(C)CCCCCCOC(=O)CCCCC(=O)OCCCCCCC(C)C`, the outcome in test [1] and in test [2] was inactive.

As for `O=C(O)c1ccccc1C(c1ccc(O)cc1)c1ccc(O)cc1`, the compound was classed as inactive in test [1] and in test [2].

Take `CCCCCCCCCCCCCCCS(=O)(=O)Oc1ccccc1`: the outcome in [1] was inactive.

For the compound `Cc1cc(CCN2CCN(c3nsc4ccccc34)CC2)cc2c1NC(=O)CC2(C)C`, the result in test [1] and in test [2] was inactive.

As to `CC1=C(/C=C/C(C)=C/C=C/C(C)=C/C(=O)O)C(C)(C)CCC1`, the concentration at half-maximal activity (AC50) with DIO3 (gene 1735) is 34.7 µM (active); in test [4] it was 19 µM (active); in test [7] it was 7.47 µM (active); in test [8], 23.4 µM (active); in [9] it was 5.77 µM (active); in [10], 29.8 µM (active). Besides, the AC50 in test [11] is 1.67 µM (active); in test [12], 4.35 µM (active); in [15] it was 6.25 µM (active). The result in test [3], in [5], in [6], in test [13], in test [14] and in [16] was inactive.

Regarding `CCCCCCCCCCCCCC[N+](C)(C)C`, the half-maximal activity concentration (AC50) in the test on DIO3 (gene 1735) was 7.85 µM (active).

`CC(O)CO` (stereo not given): the result in [6], in test [7] and in [8] was inactive.
